Data reported in publication PMC10668032, “Altered binding affinity of SIX1-Q177R correlates with enhanced WNT5A and WNT pathway effector expression in Wilms tumor”.
The full ranking holds about 33,000 sequences; the median of “e-score” is about -0.053, and the highest 2% start at about 0.38. The full list was thinned out, with the highest values kept by preference.

molecular target: T1, SIX1 homeodomain (reference allele) (human, UniProt Q15475 108-198); experiment: universal protein binding microarray; Universal all-10-mer PBM (8x60K, AMADID 030236), 300 nM GST-tagged protein, Alexa Fluor 488 anti-GST; buffer, salt, pH and temperature not stated (as in Berger); high values mean tight binding; details: protein: ivt; tags: N-terminal GST; dsDNA, one strand shown
T1 sequence: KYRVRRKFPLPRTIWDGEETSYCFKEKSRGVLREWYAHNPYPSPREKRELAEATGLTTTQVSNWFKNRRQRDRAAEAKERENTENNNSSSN
How it was run: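 Binding of GST-tagged homeodomains is given as 8-mer E-scores from the Universal PBM Analysis Suite. The proteins were produced by in vitro transcription/translation, quantified by anti-GST western blot against a recombinant GST standard curve, and applied in duplicate at 300 nM final concentration to universal 'all 10-mer' protein binding microarrays (8×60K format).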

Q: Which binding signal does the source give for GATCCGCC here?
A: 0.427 ± 0.0138 E-score

Q: Which binding signal does the source give for ATCAAGAT here?
A: 0.209 ± 0.0291 E-score

Q: GGTGTTTA was tested. Which binding signal did it give?
A: 0.203 ± 0.0284 E-score

Q: For CTATATCA, which binding signal is on record?
A: 0.412 ± 0.033 E-score

Q: For AGATACGG, which binding signal is on record?
A: 0.401 ± 0.00895 E-score

Q: ATACCGTC was tested. Which binding signal did it give?
A: 0.396 ± 0.0211 E-score

Q: Which binding signal does the source give for CTTATATC here?
A: 0.292 ± 0.0136 E-score

Q: Which binding signal does the source give for TAAACTGA here?
A: 0.158 ± 0.0427 E-score

Q: Which binding signal does the source give for CAGAACAA here?
A: 0.176 ± 0.0355 E-score

Q: CAGGATGA was tested. Which binding signal did it give?
A: 0.183 ± 0.0851 E-score

Q: With AGCCGTAT as the sequence, how does the binding signal read?
A: 0.292 ± 0.018 E-score

Q: With GATCGATC as the sequence, how does the binding signal read?
A: 0.362 ± 0.0437 E-score

Q: Which binding signal does the source give for CTAAGATC here?
A: 0.207 ± 0.011 E-score

Q: AATACTTC was tested. Which binding signal did it give?
A: 0.2 ± 0.116 E-score

Q: For CTACGATA, which binding signal is on record?
A: 0.321 ± 0.0303 E-score

Q: How did the binding signal turn out when ATCCCATA was run?
A: 0.351 ± 0.0216 E-score

Q: How did the binding signal turn out when CGAATCGA was run?
A: 0.182 ± 0.0398 E-score

Q: Which binding signal does the source give for AGATAGCT here?
A: 0.178 ± 0.0771 E-score

Q: How did the binding signal turn out when ATACTTGG was run?
A: 0.199 ± 0.00946 E-score

Q: For CGGATCTC, which binding signal is on record?
A: 0.342 ± 0.0442 E-score

Q: GACGTCTC was tested. Which binding signal did it give?
A: 0.163 ± 0.0364 E-score

Q: With CCCGGGTC as the sequence, how does the binding signal read?
A: 0.288 ± 0.0806 E-score

Q: CCACTATC was tested. Which binding signal did it give?
A: 0.227 ± 0.0482 E-score

Q: For CCAGGAGA, which binding signal is on record?
A: 0.158 ± 0.0169 E-score

Q: How did the binding signal turn out when TACACGGA was run?
A: 0.173 ± 0.0418 E-score

Q: Which binding signal does the source give for GTAGGATA here?
A: 0.355 ± 0.00663 E-score

Q: With CCCGTATA as the sequence, how does the binding signal read?
A: 0.29 ± 0.023 E-score

Q: How did the binding signal turn out when GGTGATAA was run?
A: 0.154 ± 0.0176 E-score

Q: Which binding signal does the source give for CCCAGATC here?
A: 0.38 ± 0.0205 E-score

Q: For ACCGATAT, which binding signal is on record?
A: 0.396 ± 0.00927 E-score

Q: Which binding signal does the source give for CCATATAG here?
A: 0.211 ± 0.0217 E-score

Q: How did the binding signal turn out when CCTATACG was run?
A: 0.153 ± 0.0436 E-score

Q: How did the binding signal turn out when AAGATACG was run?
A: 0.322 ± 0.0506 E-score

Q: With TACGTGGA as the sequence, how does the binding signal read?
A: 0.195 ± 0.113 E-score

Q: For AATCCGCA, which binding signal is on record?
A: 0.204 ± 0.0414 E-score

Q: How did the binding signal turn out when ATACTTCG was run?
A: 0.304 ± 0.058 E-score

Q: Which binding signal does the source give for ACAGGATC here?
A: 0.283 ± 0.00359 E-score

Q: ATATCTGC was tested. Which binding signal did it give?
A: 0.346 ± 0.0315 E-score

Q: Which binding signal does the source give for CGGGTGGA here?
A: 0.236 ± 0.0891 E-score

Q: GGTATCGA was tested. Which binding signal did it give?
A: 0.463 ± 0.00936 E-score

Q: ATACCGAC was tested. Which binding signal did it give?
A: 0.341 ± 0.0139 E-score

Q: For AGCCTATC, which binding signal is on record?
A: 0.192 ± 0.0162 E-score

Q: How did the binding signal turn out when GATACCGC was run?
A: 0.461 ± 0.0131 E-score

Q: GCTATCCC was tested. Which binding signal did it give?
A: 0.281 ± 0.0159 E-score

Q: With CAGTATCG as the sequence, how does the binding signal read?
A: 0.4353 ± 0.00267 E-score

Q: For ACCGGATA, which binding signal is on record?
A: 0.364 ± 0.00187 E-score

Q: CGTCTCAC was tested. Which binding signal did it give?
A: 0.254 ± 0.0158 E-score

Q: How did the binding signal turn out when AGGTGTCG was run?
A: 0.399 ± 0.0161 E-score

Q: AGTGAGCC was tested. Which binding signal did it give?
A: 0.225 ± 0.0456 E-score

Q: Which binding signal does the source give for AACAGTAT here?
A: 0.196 ± 0.107 E-score

Q: Which binding signal does the source give for GGAACACC here?
A: 0.187 ± 0.018 E-score

Q: With ATACGGGG as the sequence, how does the binding signal read?
A: 0.335 ± 0.018 E-score

Q: With ATCATGAT as the sequence, how does the binding signal read?
A: 0.3975 ± 0.000976 E-score

Q: With TATACGAA as the sequence, how does the binding signal read?
A: 0.164 ± 0.00791 E-score

Q: ATCTGAGA was tested. Which binding signal did it give?
A: 0.292 ± 0.0452 E-score

Q: ATGAGACG was tested. Which binding signal did it give?
A: 0.251 ± 0.0275 E-score

Q: For AATACGAC, which binding signal is on record?
A: 0.18 ± 0.0741 E-score

Q: Which binding signal does the source give for GGGATACA here?
A: 0.383 ± 0.0303 E-score

Q: With ATATCACG as the sequence, how does the binding signal read?
A: 0.456 ± 0.0263 E-score

Q: For CGATCGCA, which binding signal is on record?
A: 0.284 ± 0.0349 E-score

Q: With GGGCTATA as the sequence, how does the binding signal read?
A: 0.2005 ± 0.00146 E-score

Q: With AGTATCTC as the sequence, how does the binding signal read?
A: 0.376 ± 0.0377 E-score

Q: Which binding signal does the source give for GATCCACA here?
A: 0.335 ± 0.0765 E-score

Q: AATGATAG was tested. Which binding signal did it give?
A: 0.309 ± 0.0717 E-score

Q: For ATATACTG, which binding signal is on record?
A: 0.299 ± 0.0355 E-score

Q: Which binding signal does the source give for ACCGATCT here?
A: 0.251 ± 0.0228 E-score

Q: Which binding signal does the source give for ATACGGTG here?
A: 0.328 ± 0.012 E-score

Q: ACAGATAG was tested. Which binding signal did it give?
A: 0.208 ± 0.0152 E-score

Q: With CGGATGCC as the sequence, how does the binding signal read?
A: 0.214 ± 0.0396 E-score

Q: How did the binding signal turn out when GGCTATCA was run?
A: 0.392 ± 0.0544 E-score

Q: How did the binding signal turn out when GCCTATAA was run?
A: 0.161 ± 0.0675 E-score

Q: For ATCAGATA, which binding signal is on record?
A: 0.378 ± 0.0255 E-score

Q: Which binding signal does the source give for AGGATACC here?
A: 0.457 ± 0.00534 E-score

Q: Which binding signal does the source give for AAGGGATT here?
A: 0.188 ± 0.061 E-score

Q: For CGCATCTC, which binding signal is on record?
A: 0.154 ± 0.00741 E-score

Q: For CAAGATAC, which binding signal is on record?
A: 0.349 ± 0.0341 E-score

Q: With AATATCCG as the sequence, how does the binding signal read?
A: 0.317 ± 0.0622 E-score

Q: With AGAGATAT as the sequence, how does the binding signal read?
A: 0.335 ± 0.0776 E-score

Q: CCTATCGC was tested. Which binding signal did it give?
A: 0.29 ± 0.0221 E-score

Q: CCATCCGG was tested. Which binding signal did it give?
A: 0.235 ± 0.079 E-score

Q: With GATCGCCC as the sequence, how does the binding signal read?
A: 0.379 ± 0.00824 E-score

Q: ACTATCAA was tested. Which binding signal did it give?
A: 0.253 ± 0.0636 E-score

Q: With AGGGGGTG as the sequence, how does the binding signal read?
A: 0.186 ± 0.0209 E-score

Q: GATCACAA was tested. Which binding signal did it give?
A: 0.31 ± 0.0262 E-score

Q: How did the binding signal turn out when AGATCCCA was run?
A: 0.213 ± 0.0026 E-score

Q: Which binding signal does the source give for ATAGCGGC here?
A: 0.194 ± 0.00861 E-score
